According to PubChem BioAssay (EPA / NIEHS):
Calls of active or inactive are those of the source. How the source made its calls: active means hit-call score of the fitted dose curve at least 0.9, where 1 is the maximum; inactive means score below 0.9.

assay: ATG_AP_2_CIS: Attagene CIS-FACTORIAL HepG2 Assay for human Activator Protein 2 (AP-2) (AID 2282932); settings: HepG2 AP-2 cis-reporter, Attagene transcription factor profiling; actives raise or lower the signal
Experimental: ATG_CIS is a cell-based, multiplexed-readout assay that uses HepG2, a human liver cell line, with measurements taken at 24 hours after chemical dosing in a 24-well plate.ATG_AP_2_CIS is one of 52 assay component(s) measured or calculated from the ATG_CIS assay. It is designed to make measurements of mRNA induction, a form of inducible reporter, as detected with fluorescence intensity signals by Reverse transcription polymerase chain reaction (RT-PCR) and Capillary electrophoresis technology.Data from the assay component ATG_AP_2_CIS was analyzed into 1 assay endpoint. This assay endpoint, ATG_AP_2_CIS, was analyzed with bidirectional fitting relative to DMSO as the negative control and baseline of activity. Using a type of inducible reporter, measures of mRNA for gain or loss-of-signal activity can be used to understand the reporter gene at the transcription factor-level as they relate to the gene TFAP2A and TFAP2B and TFAP2D. Furthermore, this assay endpoint can be referred to as a primary readout, because this assay has produced multiple assay endpoints where this one serves a reporter gene function. To generalize the intended target to other relatable targets, this assay endpoint is annotated to the dna binding intended target family, where the subfamily is basic helix-turn-helix leucine zipper.
Human liver HepG2 cells are transiently transfected with multiple reporter transcription units (MRTUs) in 6-well plates using FuGene 6 reagent (Roche; 3 ml FuGene/1 mg DNA). The MRTU constructs are regulated by a cis-regulating element (promoter). […] A major difference between the CIS and TRANS system is that in CIS activities of endogenous TFs are measured, whereas the TRANS assay evaluates changes in activities of exogenous, chimeric NR-Gal4 proteins. […] At the end of 24 hour incubation, total RNA was isolated using TriZol reagent (Invitrogen). The isolated RNA is then reverse-transcribed using oligo(dT) primer and Mo-MLV reverse transcriptase (Invitrogen) with DNAse I (Ambion) treatment for 30 min. The one-tenth of the produced cDNA was amplified by PCR using Taq DNA polymerase (Invitrogen) and two reporter sequence-specific primers. The PCR products were fluorescently labeled by primer extension with 6-arboxyfluorescein (6-FAM) 5'-labeled reporter sequence-specific primer (2 min at 95 C, 20 s at 68 C and 10 min at 72 C) and these products were digested with 5U of HpaI (New England Biolabs) for 2h at 37 C. The fragments were purified using Qiaquick PCR columns (Qiagen), analyzed on an ABI 3130xL genetic analyzer (Applied Biosystems) with peak positions identified by using a set of X-rhodamine (ROX)-labeled MapMarker1000 molecular weight standards (BioVentures). The raw capillary electrophoresis data was processed using Attagraph software (Attagene).

SMILES | outcome | AC50
CCOC(=O)NC(=S)Nc1ccccc1NC(=S)NC(=O)OCC | inactive | 
CCCC=NO | inactive | 
C=CC(=O)OC | inactive | 
CC(=O)C=Cc1ccccc1 |  | 143 µM (active)
CCc1cc(C)cc(CC)c1-c1c(OC(=O)C(C)(C)C)n2n(c1=O)CCOCC2 | inactive | 
CN1C[C@H](C(=O)N[C@]2(C)O[C@@]3(O)[C@@H]4CCCN4C(=O)[C@H](Cc4ccccc4)N3C2=O)C=C2c3cccc4[nH]cc(c34)C[C@H]21 | inactive | 
Cl/C=C\CCl | inactive | 
O=C(O)CCl | inactive | 
CCC(C)c1cc([N+](=O)[O-])cc([N+](=O)[O-])c1OC(=O)C=C(C)C (stereo not given) | inactive | 
ClCCCCCCCl | inactive | 
Cc1ccccc1CCl | inactive | 
O=c1c2ccccc2c(=O)c2c1cc(Cl)c1[nH]c3c([nH]c12)c(Cl)cc1c(=O)c2ccccc2c(=O)c13 | inactive | 
CC(=O)/C=C/c1ccccc1 | inactive | 
Cc1cc(C)c(C2=C(OC(=O)CC(C)(C)C)C3(CCCC3)OC2=O)c(C)c1 | inactive | 
Nc1ccccc1 | inactive | 
CCOC(=O)C1OC1(C)c1ccccc1 (stereo not given) | inactive | 
C[C@]12CC[C@H]3[C@@H](CC[C@@]45O[C@@H]4C(O)=C(C#N)C[C@]35C)[C@@H]1CC[C@@H]2O | inactive | 
O=C(NCNC(=O)NC1C(=O)NC(=O)N1CO)NC1C(=O)NC(=O)N1CO (stereo not given) | inactive | 
O=C(CCl)c1ccccc1 |  | 18.9 µM (active)
CNC(=O)Oc1cc(C)c(SC)c(C)c1 | inactive | 

SMILES | outcome | AC50
COCC(=O)N(c1c(C)cccc1C)N1CCOC1=O | inactive | 
CCOP(=O)(OCC)Oc1ccc([N+](=O)[O-])cc1 | inactive | 
Oc1ccc(Cl)cc1 | inactive | 
N#CCCCl | inactive | 
CCCCCCC1CCOC1=O (stereo not given) | inactive | 
N#CCNCC#N | inactive | 
CC(C)(C)C(=O)CCl | inactive | 
ClCC(Cl)Cl | inactive | 
CC(C)(C)C(O)C(Oc1ccc(-c2ccccc2)cc1)n1cncn1 (stereo not given) | inactive | 
CC(C)(O)C#N | inactive | 
CCCCOP(=O)(O)OCCCC | inactive | 
C=CC(=O)OCC(CC)CCCC (stereo not given) | inactive | 
O=C(NC(=O)c1c(F)cccc1F)Nc1ccc(Oc2ccc(C(F)(F)F)cc2Cl)cc1F | inactive | 
COC(=O)COc1ccc(Cl)cc1Cl | inactive | 
CCCCOC(=O)CCC(=O)OCCCC | inactive | 
N#CCCCCC#N | inactive | 
CCOC(=O)N(C)N=O | inactive | 
CCCCCCCCCCCCCCCC[N+](C)(C)C | inactive | 
CCOP(=O)(OCC)OCC | inactive | 
CC(C)C#N | inactive | 
